One may read the inhibition as the relative decrease from the control value, in per cent. Usually viability stands for a per cent measure of how many cells are alive, often set against a control.

“And” between values parts separate entries of the source, which are not always exact repeats. Equal entries are not always repeated. For some of these results: Potency and affinity values are given separately. The source made the active and inactive calls.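 The calls were made as follows, unless noted: active = at least 20% inhibition of 6-phosphogluconate dehydrogenase activity; inactive = the rest.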

The record followed here is PubChem BioAssay.

Experiment [1] addresses 6-phosphogluconate dehydrogenase, decarboxylating (Homo sapiens) (UniProt P52209). Kind of experiment: inhibition of human phosphogluconate dehydrogenase – biochemical, recombinant enzyme, NADPH absorbance, primary screen (AID 1159550). The settings on record: recombinant 6PGD, NADPH absorbance 341 nm; at 10 µM; stronger effect = higher value.
Experiment [2] is described as follows: EMT-state selective cytotoxicity in co-culture – imaging, PC-3E GFP, TEM4-18 mCherry, primary screen (AID 1345086;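 active = compounds killing one labelled cell type while sparing the other, by normalised counts and ratio limits, not self-fluorescent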;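 as to all read-outs here: cells exposed to compound for 72 h before imaging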;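 as to red/green cell ratio (normalised): normalised mesenchymal count divided by normalised epithelial count so high means epithelial killing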). The settings on record: PC-3E GFP / TEM4-18 mCherry co-culture, imaging cell counts, at 1 µM; for red/green cell ratio (normalised): actives lie on both sides, counts scaled to control wells, 1 = unselective.
The nature of experiment [3]: blockers of polyQ-driven CASP3 activation – cell-based (AID 1583). Particulars: polyglutamine-induced caspase-3 activation, cell assay; stronger effect = higher value;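 tested at 10 µM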.
The nature of experiment [4]: yeast 75Q aggregation reduction – 75Q-TubU reporter (AID 1593). Particulars: Yeast 75Q polyglutamine aggregation reporter.
Experiment [5] in a line: restoration of touch response, mutant HTT neurons – whole organism, C. elegans mechanosensory neurons, N-terminal huntingtin (AID 1599). The settings on record: C. elegans polyQ-huntingtin mechanosensory neurons, stronger effect = higher value.
The nature of experiment [6]: blockers of cytochrome c efflux from mitochondria – biochemical, purified mitochondria (AID 1603).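 Also: mouse liver mitochondria challenged with calcium chloride; signal normalized to the plate average as 100%.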 The settings on record: stronger effect = lower value.
The nature of experiment [7]: polyglutamine aggregate formation blockers (AID 1604). Particulars: polyglutamine-induced protein aggregation inhibition assay; stronger effect = higher value; tested at 2.5 µM.
Experiment [8] can be described thus: glutamate transport activators, MN-1 cells, MN-1 cell line (AID 1612).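 Also: tested at 1 µM final; 0% = mean of DMSO vehicle wells on each plate; positive means more glutamate uptake than control and negative means less.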 The settings on record: MN-1 motor neuron cells, stronger effect = higher value.
A short description of experiment [9]: 75Q-TubH aggregate inhibition, S. cerevisiae, yeast (AID 1616). Particulars: S. cerevisiae 75Q-TubH polyglutamine aggregation suppression; stronger effect = higher value.
Experiment [10] is described as follows: compounds altering circadian rhythm period length – cell-based, LOPAC library, luminescence reporter (AID 2774; call rule not given here;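 also: values are relative to mean of DMSO wells on each plate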). The settings on record: circadian reporter cells, at 7 µM, actives lie on both sides.
The nature of experiment [11]: P. berghei load reduction in hepatocytes – cell-based, HepG2, luciferase luminescence, HepG2 viability, primary screen (AID 624349; in the data active = parasite load remaining mostly below about 12%, no sharp cut-off; inactive = mostly above about 10%;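 also: 100% = mean of DMSO negative control wells on the same plate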). Particulars: P. berghei liver stage in HepG2, luciferase luminescence, concentration not given here; parasite load remaining: stronger effect = lower value; viability: measured here: HepG2 viability without parasites.
Experiment [12] deals with Hepatitis C virus NS3 helicase. Kind of experiment: blockers of NS3h binding to ssDNA – biochemical, fluorescence polarization, LOPAC1280 library, primary screen (AID 687035; in the data active = inhibition above about 37%). The settings on record: Purified HCV NS3 helicase, Cy5-dT15 ssDNA binding fluorescence polarization; stronger effect = higher value; concentration not given here.
Experiment [13] can be described thus: viability loss with induced miR-34 in A549 – imaging, A549 dox-inducible miR-34, nuclei and caspase counts, primary screen (AID 1347080;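 active = compounds whose cell count with miR-34 switched on is under 0.7 times the count with it off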). The settings on record: A549 miR-34 inducible, Hoechst nuclei count, 48 h.
Experiment [14] can be described thus: blockers of cellular phospholipid synthesis – cell-based, LOPAC library, screen 4, primary screen (AID 1347384; call rule not given here). Particulars: animal cells, phospholipid biosynthesis inhibition screen; at 10 µM.
In experiment [15] the target is NAD(+) hydrolase SARM1 (Homo sapiens) (UniProt Q6SZW1). The experiment in a line: blocking NAD cleavage by SARM1 SAM-TIR – cell lysate, NAD-Glo luminescence (AID 1508614;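 active = compound whose remaining NAD level is above about 45 nM, limit read from the data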;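 also: higher remaining NAD means stronger inhibition of SARM1 NADase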). Particulars: SAM-TIR HEK293T lysate NADase, at 1 µM, stronger effect = higher value.
Chain of NAD(+) hydrolase SARM1 (Homo sapiens) (Q6SZW1 whole entry, looked up, the tested form may be a part): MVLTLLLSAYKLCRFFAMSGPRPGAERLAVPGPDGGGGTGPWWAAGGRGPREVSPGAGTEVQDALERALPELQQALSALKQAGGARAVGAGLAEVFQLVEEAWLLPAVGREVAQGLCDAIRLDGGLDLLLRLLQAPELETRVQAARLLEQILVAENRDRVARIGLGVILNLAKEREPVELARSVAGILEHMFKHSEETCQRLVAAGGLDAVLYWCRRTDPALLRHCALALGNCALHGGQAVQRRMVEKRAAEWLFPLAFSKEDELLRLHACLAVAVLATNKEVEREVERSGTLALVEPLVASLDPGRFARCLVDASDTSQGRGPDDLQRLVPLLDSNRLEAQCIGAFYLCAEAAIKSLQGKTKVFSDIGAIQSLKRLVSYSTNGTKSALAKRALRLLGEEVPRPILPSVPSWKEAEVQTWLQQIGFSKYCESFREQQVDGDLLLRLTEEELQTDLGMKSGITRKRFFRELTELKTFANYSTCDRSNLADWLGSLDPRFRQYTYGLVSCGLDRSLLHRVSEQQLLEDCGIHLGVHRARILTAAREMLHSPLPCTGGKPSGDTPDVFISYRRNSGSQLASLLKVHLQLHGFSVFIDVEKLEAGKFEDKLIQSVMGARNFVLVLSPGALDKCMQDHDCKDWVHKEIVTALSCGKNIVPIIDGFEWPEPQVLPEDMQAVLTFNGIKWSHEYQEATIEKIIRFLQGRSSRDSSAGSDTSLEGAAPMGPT
In experiment [16] the target is Mitogen-activated protein kinase 7 (Homo sapiens) (UniProt Q13164). The experiment in a line: Gal4-ERK5 driven luciferase induction – cell-based, HTS, primary screen (AID 1508626;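 active = luciferase signal above three times the same-plate solvent-only control wells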;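 also: luciferase driven by Gal4-ERK5 fusion binding five Gal4 sites before minimal TATA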). Particulars: HeLa Gal4-ERK5 transactivation, 18 h, at 5 µM, stronger effect = higher value.
Chain of Mitogen-activated protein kinase 7 (Homo sapiens) (Q13164 whole entry, looked up, the tested form may be a part): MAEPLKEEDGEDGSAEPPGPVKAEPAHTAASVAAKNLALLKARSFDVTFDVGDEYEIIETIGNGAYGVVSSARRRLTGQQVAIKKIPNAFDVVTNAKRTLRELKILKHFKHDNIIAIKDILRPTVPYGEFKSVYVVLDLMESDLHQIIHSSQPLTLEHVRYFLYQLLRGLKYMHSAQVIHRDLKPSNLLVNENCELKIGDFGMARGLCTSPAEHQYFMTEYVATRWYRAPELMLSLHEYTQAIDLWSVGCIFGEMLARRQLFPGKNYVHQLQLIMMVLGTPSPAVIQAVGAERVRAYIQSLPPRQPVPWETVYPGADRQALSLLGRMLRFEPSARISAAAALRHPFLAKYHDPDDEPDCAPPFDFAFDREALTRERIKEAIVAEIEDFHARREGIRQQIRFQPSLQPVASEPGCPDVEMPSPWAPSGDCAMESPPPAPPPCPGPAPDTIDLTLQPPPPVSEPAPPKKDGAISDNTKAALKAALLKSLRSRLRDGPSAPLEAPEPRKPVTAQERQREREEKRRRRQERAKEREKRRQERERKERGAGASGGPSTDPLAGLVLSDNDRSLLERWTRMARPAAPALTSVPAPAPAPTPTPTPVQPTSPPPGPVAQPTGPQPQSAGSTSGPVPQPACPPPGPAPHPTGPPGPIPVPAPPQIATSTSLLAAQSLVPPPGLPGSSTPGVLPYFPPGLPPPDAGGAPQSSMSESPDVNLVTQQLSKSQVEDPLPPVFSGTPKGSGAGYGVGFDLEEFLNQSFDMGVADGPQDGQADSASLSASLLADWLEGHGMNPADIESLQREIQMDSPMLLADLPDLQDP
A short description of experiment [17]: galactose survival enhancers in mitochondrial complex I cybrids – cell-based, galactose medium, ATP luminescence, primary screen (AID 1645843;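 active = z-score of at least 1.8 in each of two replicates, scored against plate mean and spread of sample wells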;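 also: positive z means more ATP and so rescue of galactose-driven cybrid death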). The settings on record: complex I mutant cybrid cells, 72 h, stronger effect = higher value.
Experiment [18] can be described thus: GFP-Q80 aggregate reduction, neuronal-like cells, cell-based, NGF-treated PC12, GFPQ80 (AID 1614).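 Also: lower means fewer inclusions and 0 means no inclusions at all.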 The settings on record: PC12 NGF-treated GFP-polyQ80 inclusion reduction.
Setting [19] is: measured here: epithelial PC-3E GFP cell survival.
The mark [20] stands for this setting: measured here: mesenchymal TEM4-18 mCherry cell survival.
Setting [21] is: stronger effect = lower value, cell number ratio, induced over uninduced.
[22] abbreviates: measured here: relative caspase fold change +Dox/-Dox.
The mark [23] stands for this setting: measured here: total cells with miR-34 induction, stronger effect = lower value.
[24] abbreviates: measured here: total cells without miR-34 induction.

Chain of 6-phosphogluconate dehydrogenase, decarboxylating (Homo sapiens) (P52209 whole entry, looked up): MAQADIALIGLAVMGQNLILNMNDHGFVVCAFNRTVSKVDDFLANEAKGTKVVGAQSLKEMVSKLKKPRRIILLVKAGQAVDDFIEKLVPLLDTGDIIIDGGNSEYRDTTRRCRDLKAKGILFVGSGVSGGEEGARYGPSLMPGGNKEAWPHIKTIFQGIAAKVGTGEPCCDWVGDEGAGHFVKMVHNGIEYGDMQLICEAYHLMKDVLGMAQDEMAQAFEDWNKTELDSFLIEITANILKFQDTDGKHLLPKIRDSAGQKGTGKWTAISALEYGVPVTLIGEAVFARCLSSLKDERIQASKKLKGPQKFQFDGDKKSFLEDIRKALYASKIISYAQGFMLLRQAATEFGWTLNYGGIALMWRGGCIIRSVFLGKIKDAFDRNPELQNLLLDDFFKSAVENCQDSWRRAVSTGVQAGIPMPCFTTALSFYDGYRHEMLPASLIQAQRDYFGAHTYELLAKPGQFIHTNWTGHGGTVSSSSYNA

For `CC(=O)NC(C(=O)O)C(C)(C)SN=O` (stereo not drawn), the inhibition in experiment [1] was 3.72% (inactive). Further, in [2], the red/green cell ratio (normalised) was 1.02 (inactive). The normalised cell number worked out at 1.04 in experiment [2] (setting [19]) and 1.06 in experiment [2] (setting [20]).
As to `CN1C[C@H](C(=O)N[C@]2(C)O[C@@]3(O)[C@@H]4CCCN4C(=O)[C@H](Cc4ccccc4)N3C2=O)C[C@@H]2c3cccc4[nH]cc(c34)C[C@H]21`, the inhibition is -12.1% in experiment [3], -3% (inactive) in experiment [12] and 6.21% (inactive) in experiment [1]. This compound also returned a score in experiment [4] of 1.21. For the same compound, the rescue above control in [5] is 4.53. In addition, the cytochrome c release ratio in experiment [6] stood at 1.48. This compound also had an inhibition of aggregation in experiment [7] of 29.7%. Further, the glutamate uptake change in experiment [8] is 15.4%. For the same compound, the aggregation suppression score in experiment [9] was 1.29. Moreover, the period change in experiment [10] is 0.225 h (inactive). Moreover, the parasite load remaining in experiment [11] is 81.1% (inactive) and 61.1% (inactive) and 32.5% (inactive). Further, the viability in experiment [11] is 69.3% and 88.9% and 89.9%. Besides, the red/green cell ratio (normalised) in [2] was 1.38 (inactive). Also, the figures for the normalised cell number in experiment [2] (setting [19]) and in [2] (setting [20]) were 1.07 and 1.48, respectively. Also, the fold change is 1.02 (inactive) and 0.955 (inactive) and 0.914 (inactive) in [13] (setting [21]); 1.31 and 1.01 and 2.52 in [13] (setting [22]). Also, the cell count is 7530 and 7990 and 11700 in experiment [13] (setting [23]); 7390 and 8360 and 12800 in [13] (setting [24]). Also, the compound was called inactive in experiment [14]. In addition, in experiment [15], the remaining NAD was 10 nM (inactive). Further, the luciferase signal in experiment [16] is 32 AU (inactive). The z-score in experiment [17] was -0.125 (inactive) and -0.835 (inactive).
`COc1cc(OC)c2c(=O)cc(-c3ccccc3)oc2c1`: the inhibition in experiment [1] was 13.7% (inactive). Further, the red/green cell ratio (normalised) in experiment [2] is 0.95 (inactive). Also, the normalised cell number in [2] (setting [19]) is 1.06; in [2] (setting [20]), 1.01.
Take `O=C(O)c1cccnc1C(=O)O`: the inhibition was -5.39% in [3], -2% (inactive) in experiment [12] and 2.35% (inactive) in [1]. The same compound showed a score in experiment [4] of 1.95. In [5], this compound registered a rescue above control of 5.37. Also, the cytochrome c release ratio in [6] was determined as 1.17. Further, the inhibition of aggregation in [7] amounted to 58.6%. For the same compound, in experiment [8], the glutamate uptake change was -5.4%. Moreover, in experiment [18], the inclusion score was 2. The same compound gave an aggregation suppression score in experiment [9] of 1.12. Further, the period change in experiment [10] is -0.235 h (inactive). The parasite load remaining in [11] was 83.9% (inactive). Further, the viability in [11] was 75.4%. Besides, in experiment [2], the red/green cell ratio (normalised) is 0.71 (inactive). In addition, the figures for the normalised cell number in experiment [2] (setting [19]) and in experiment [2] (setting [20]) were 1.39 and 0.99, respectively. Also, the fold change in experiment [13] (setting [21]) is 0.98 (inactive) and 0.953 (inactive); in experiment [13] (setting [22]), 1.66 and 1.07. Further, the cell count in [13] (setting [23]) is 9820 and 8590; in [13] (setting [24]), 10000 and 9010. Moreover, the result in [14] was inactive. Further, the luciferase signal in experiment [16] is 84 AU (inactive). For the same compound, the z-score in experiment [17] is 0.32 (inactive) and -0.225 (inactive).
On to `COc1cccc(-c2cc(=O)c3cc(OC)ccc3o2)c1`, for which the inhibition in [1] was -1.86% (inactive). For the same compound, the red/green cell ratio (normalised) in experiment [2] was 1.05 (inactive). Moreover, the normalised cell number is 0.89 in experiment [2] (setting [19]) and 0.94 in experiment [2] (setting [20]).
